AmpC detergent – inhibitors of E. coli AmpC beta-lactamase with detergent. AmpC hydrolysis of nitrocefin, absorbance 480 nm, 0.01% Triton. P00811. hit rate 0.041% among 370,000. Potency, µM (top dose mostly 114 µM), inactives show at the top dose activity change, negative = inhibition, actives largely listed as inhibitors;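 further: 0% = no-compound wells and -100% = no-enzyme wells; nearly all actives have a fitted effect of over 25% in size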
Target sequence (P00811 whole entry, looked up): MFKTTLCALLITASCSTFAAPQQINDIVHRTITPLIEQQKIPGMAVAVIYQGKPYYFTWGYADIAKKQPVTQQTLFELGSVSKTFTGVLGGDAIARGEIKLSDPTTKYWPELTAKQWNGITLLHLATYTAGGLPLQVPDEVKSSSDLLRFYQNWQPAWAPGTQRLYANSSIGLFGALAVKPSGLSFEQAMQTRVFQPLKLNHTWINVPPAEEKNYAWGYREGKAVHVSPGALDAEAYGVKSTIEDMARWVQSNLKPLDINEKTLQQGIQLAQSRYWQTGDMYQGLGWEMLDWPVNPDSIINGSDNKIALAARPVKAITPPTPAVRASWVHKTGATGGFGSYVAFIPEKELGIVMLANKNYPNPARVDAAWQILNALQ
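20 mM phosphate pH 7.0 + 0.01% (detergent screen) or 0.0001% Triton X-100; 5.3 nM AmpC reagent; cpd preinc 15 min RT; nitrocefin (800 uM stock) to start; A480 q20 s × 4 min; Activity was normalised to no-enzyme and no-compound control wells.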
Sm TGR block – blocks Schistosoma mansoni thioredoxin glutathione reductase | Q962Y6 | AID 485364 | hit rate 3% among 360,000 | purified TGR, DTNB reduction, TNB absorbance 405 nm | Potency, µM (series often up to 114 µM), for the others: top-dose activity change, negative = inhibition, usual class: inhibitors; further: on the % scale 0 is the no-effect control and ±100 the full control effect; nearly all actives have a fitted effect of over 60% in size
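Kinetic colorimetric format: TGR-catalysed, NADPH-driven DTNB reduction monitored via TNB absorbance. Enzyme dispensed at 20 nM; compound exposure 15 min at room temperature before reaction start.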
AmpC inh no detg – inhibitors of E. coli AmpC beta-lactamase without detergent | P00811 | AmpC nitrocefin hydrolysis, absorbance 480 nm, 0.0001% Triton | Potency, µM (highest dose often 57.1 µM), for the others: at the highest dose activity change, negative = inhibition, hits mostly inhibitors | hit rate 0.52% among 330,000;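 further: plate controls were no compound for no effect and no enzyme for full effect; nearly all actives have a fitted effect of over 20% in size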
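AmpC (5.3 nM in the dispensed reagent) in 20 mM phosphate pH 7.0 with 0.01% (detergent screen) or 0.0001% Triton X-100 was preincubated with compounds for 15 min at room temperature. Nitrocefin was then added from an 800 uM solution, and hydrolysis was followed at 480 nm.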
SARS PLP yeast – blocks SARS-CoV papain-like protease in a yeast assay; S. cerevisiae expressing SARS-CoV PLpro, growth rescue; hit rate 0.19% among 330,000; Potency, µM (doses to about 32.9 µM), without a hit: at the top dose activity, positive = growth rescue, actives largely listed as activators; AID 485353; calls by dose curve; further: 0% is about no effect; nearly all actives have a fitted effect of over 55% in size
Pf growth 48h – P. falciparum growth inhibition at 48 hours (one generation) | hit rate 5.9% among 310,000 | Potency, µM (highest dose often 28.7 µM), for the others: top-dose activity change, negative = inhibition, most hits filed as inhibitors | P. falciparum luciferase growth in erythrocytes, 48 h; further: on the % scale 0 is the no-effect control and ±100 the full control effect
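First compound was added to culture medium, then infected red cells at 0.1% parasitemia and 2% hematocrit (final). After incubation at 37 C under 5% CO2, luciferase detection reagent was dispensed and light output recorded.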
Pf growth 96h – P. falciparum growth inhibition at 96 hour, primary screen for plastid delayed-death inhibitors; Potency, µM (series often up to 28.7 µM), inactives show at the top dose activity change, negative = inhibition, hits mostly inhibitors; P. falciparum luciferase reporter growth, 96 h; hit rate 6.9% among 320,000; AID 504834; further: on the % scale 0 is the no-effect control and ±100 the full control effect
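Two-generation exposure (96 h) targets delayed-death phenotype. Reporter parasites carrying integrated firefly luciferase, in red cells at 2% hematocrit and 0.05% parasitemia final, kept at 37 C, 5% CO2; luminescence loss indicates inhibition.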
* = called active by the depositor; ? = inconclusive; / = no result given; [ ] = remark or other dose. Most compounds without a hit are left out; they make up all but 12% or so of the library. Unless noted, the call rests on the fitted dose curve; in most records, active means well fitted curve in the direction sought with a large enough effect; inconclusive means small, poorly fitted or top-dose-only effect, or another doubt; inactive means no such curve, though single readings can be large; an effect the other way counts as inactive or inconclusive. Potency means the concentration at half of the fitted maximal effect.

SMILES | AmpC detergent | Sm TGR block | AmpC inh no detg | SARS PLP yeast | Pf growth 48h | Pf growth 96h
Oc1ccc(OCc2ccccc2)cc1 | / | / | / | / | -26.9%[12.8 µM] | ?
N#C/C(=C(/O)CSc1nnc(Cc2cccs2)n1C1CCCCC1)c1nc2ccccc2[nH]1 | ? | -8.9% | -18.4% | 6.0% | 6.57µM* | 65.4%
O=C1CCc2cc(S(=O)(=O)NCCCC(=O)N3CCN(Cc4ccc5c(c4)OCO5)CC3)ccc2N1 | 1.2% | -5.7% | 22.4% | 4.6% | -45.6% | 13.1µM*
CN(C)CCCNC(=O)/C(=N\O)c1ccccc1 | 1.4% | -2.8% | -22.4% | 2.7% | 6.0% | /
CCOC(=O)/C=C/C(=O)OCC(=O)Nc1ccc(C)cc1 | -12.9% | 12.6µM* | 1.4%[11.4 µM] | -3.6% | -6.5% | -16.8%
COc1ccc(C2CC(=O)C(C=NCCN3CCNCC3)=C(O)C2)cc1OC (stereo not drawn) | ? | ? | -1.0% | -1.0% | -1.0% | 13.1µM*
CC(=O)Nc1ccc(NC(=O)/C(=C/c2ccco2)NC(=O)c2ccccc2)cc1 | -2.4% | / | -25.2% | -1.1% | 10.4% | ?
CCN(c1ccccc1)S(=O)(=O)c1ccc(OC)c(NC(=O)C2CC(=O)N(Cc3ccccc3)C2)c1 (stereo not drawn) | -0.8% | 1.8% | 117.6% | -1.1% | 6.57µM* | 13.1µM*
COc1cc2nc(SCC(N)=O)n(CCC3=CCCCC3)c(=O)c2cc1OC | ? | 6.9% | 5.9% | -0.3% | -12.1% | 13.1µM*
O=C(Cc1ccc(Cl)cc1)Nc1ccccc1Sc1ccccc1 | -1.3% | -17.7% | -34.7% | -16.0% | -18.4% | ?
O=C(Nc1cccc(Cl)c1)c1ccc2nc(Cc3ccccc3)oc2c1 | 8.6% | 11.5% | / | / | / | /
Cc1nccc2[nH]c(=O)c(C(=O)NC3CCCCC3C)cc12 (stereo not drawn) | ? | 7.0% | -16.0% | 3.4% | ? | 3.29µM*
CCOc1ccc(C(C)=O)cc1COC(=O)c1ccccc1C(=O)N(C)Cc1ccccc1 | -14.6% | 20µM* | 79.2% | -2.1% | ? | ?
Cc1cc(C)c(COCc2cc(/C=N/O)c(C)cc2C)cc1/C=N/O | -11.1% | 6.1% | -25.0% | -4.8% | / | 10.4µM*
Cc1ccc(O)c(NC(=S)NC(=O)/C=C/c2ccco2)c1 | 0.4% | / | -50.3% | -1.3% | 95.7% | 29.7%
COCCNC(=O)CN(Cc1ccccc1)C(=O)CCC(=O)Nc1nccs1 | 2.8% | 3.6% | 2.7% | 5.4% | 6.9% | 10.5%
CCOc1ccc(N2CC(c3nc4ccccc4n3CCCOc3ccccc3)CC2=O)cc1 (stereo not drawn) | 15.2% | 7.5% | / | / | / | /
COc1ccccc1N1CCN(c2nc(-c3ccc(C)cc3)nc3ccccc23)CC1 | 7.0% | 12.8% | / | / | / | /
COc1ccc(C(NC(=O)CN2C(=O)NC3(CCc4ccccc43)C2=O)c2ccc(OC)cc2)cc1 (stereo not drawn) | 0.0% | -2.3% | -16.9% | 2.5% | 10.4µM* | ?
CCN(C(=O)CSc1ncccc1C(=O)OC(C)C)c1cccc(C)c1 | 7.9% | 4.6% | 83.2% | -36.3% | / | ?
COc1cc(/C=N/Nc2nc(-c3ccc(S(=O)(=O)N(C)C)cc3)cs2)ccc1O | -0.8% | -19.9% | -41.9% | 1.1% | 2.08µM* | 8.28µM*
Oc1ccc2ccccc2c1N=Nc1ccccc1F | 3.7% | -24.5% | -18.5% | -1.6% | -20.8% | ?
CCCCCC(=O)N1CCN(CCN=CC2=C(O)CC(c3ccc(OC)cc3)CC2=O)CC1 (stereo not drawn) | 3.8% | 50.1µM* | 29.6% | 0.2% | ? | /
COc1cccc(Nc2nnc(SCN3C(=O)c4ccccc4C3=O)s2)c1 | -8.7% | 6.2% | -2.9% | 3.8% | 62.9% | 139.7%
CCN1C(=O)[C@@H]2[C@@H](c3ccc(-c4ccc(F)cc4)c(OC)c3)N3CCCC[C@@]3(C(=O)OC)[C@@H]2C1=O | -2.0% | 28.2µM* | 67.4% | -8.2% | 10.4µM* | 7.38µM*
